Source: PubChem BioAssay (National Center for Advancing Translational Sciences (NCATS))
TbPYK inhibitor = inhibitors of Trypanosoma brucei pyruvate kinase; TbPYK enzyme, Kinase-Glo Plus ATP luminescence, 45 min; Q57TT1; Potency, µM (doses to about 76.8 µM), without a hit: top-dose activity, negative = inhibition, actives largely listed as inhibitors; actives 0.12% (n = 410,000); also: potency is read from the fitted curve at half-maximal effect; nearly all actives have a fitted effect of over 50% in size
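Assay buffer: 50 mM TEA pH 7.2, 100 mM KCl, 10 mM MgCl2, 0.05% BSA, 0.01% Tween-20. Pyruvate kinase from T. brucei plus substrate met compound, then ADP (130 uM final). Luminescence was read post 45 min RT.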
FMDV inh = antivirals against foot and mouth disease virus | FMDV antiviral cell-based qHTS | Potency, µM (series often up to 57.9 µM), inactives show top-dose activity change, negative = inhibition, actives largely listed as inhibitors | actives 1.2% (n = 410,000) | AID 1159524; calls by dose curve; tested in HEK293T cells; also: read-out not given here; potency is read from the fitted curve at half-maximal effect; nearly all actives have a fitted effect of over 45% in size
RE007 growth inh = less growth of the S. pombe RE007 Vpr strain. actives 0.21% (n = 360,000). Potency, µM (titrated, usually from 92.2 µM), without a hit: at the highest dose activity change, negative = less growth, usual class: inhibitors. S. pombe RE007 Vpr strain, BacTiter-Glo ATP luminescence, 24 h; active = well fitted falling curve with a large enough effect; inconclusive = small, poorly fitted or top-dose-only effect; inactive = no such curve, though single readings can be large or run the other way; also: potency is read from the fitted curve at half-maximal effect; nearly all actives have a fitted effect of over 50% in size
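Fission yeast RE007 carrying one integrated HIV-1 vpr copy, seeded at OD 0.01 in PMG+AL medium with 23 nL pinned compound. Grown 24 h at 30 degrees; viability read by BacTiter-Glo luminescence after 5 min.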
FBPA Giardia inh = Giardia lamblia aldolase inhibition; purified Giardia FBPA; actives 0.71% (n = 290,000); A8B2U2; Potency, µM (titrated, usually from 59.6 µM), for inactives: at the top dose activity, negative = inhibition, actives largely listed as inhibitors; also: potency is read from the fitted curve at half-maximal effect; nearly all actives have a fitted effect of over 55% in size
Target sequence (A8B2U2 whole entry, looked up): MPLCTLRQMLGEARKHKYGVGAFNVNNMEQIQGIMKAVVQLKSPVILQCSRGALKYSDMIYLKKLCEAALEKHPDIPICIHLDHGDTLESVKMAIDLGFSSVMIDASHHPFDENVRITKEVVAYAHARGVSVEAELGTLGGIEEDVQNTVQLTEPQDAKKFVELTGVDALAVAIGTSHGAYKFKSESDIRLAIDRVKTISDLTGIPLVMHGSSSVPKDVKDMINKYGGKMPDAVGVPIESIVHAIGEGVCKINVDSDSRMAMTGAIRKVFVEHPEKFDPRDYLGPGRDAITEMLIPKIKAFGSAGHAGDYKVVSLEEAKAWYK
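Giardia FBPA (40 nM reagent) was preincubated 10 min at RT with compound (up to 57.5 uM final), then substrate plus GAPDH/TPI/NAD/arsenate coupling system with diaphorase/resazurin was added; resorufin fluorescence (525/598 nm) was read after 20 min.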
HCMV antiviral = blocks human cytomegalovirus replication; HFF cells, HCMV-luciferase reporter, 72 h; stronger effect = lower value; activity change, negative = inhibition, % at 57.5 µM; actives 4.5% (n = 410,000); AID 1259415; in the data active = activity change below about -60%; inconclusive = no clear call, values can overlap the other calls; inactive = above about -39%
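HFF cells seeded 16 h at 37C, treated with compounds, infected with luciferase-reporter HCMV at MOI 1 PFU/cell; luciferase read at 72 h post infection, normalized to buffer-only and Salinomycin controls.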
Sm TGR inh = S. mansoni TGR enzyme inhibition; Q962Y6; purified TGR, DTNB reduction, TNB absorbance 405 nm; Potency, µM (series often up to 114 µM), for inactives: top-dose activity change, negative = inhibition, hits mostly inhibitors; actives 3% (n = 360,000); AID 485364; also: potency is read from the fitted curve at half-maximal effect; nearly all actives have a fitted effect of over 60% in size
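First, TGR (20 nM dispensed) and NADPH were mixed with compound. Second, a 15 min room-temperature incubation followed. Third, further NADPH and then DTNB were added to start the reaction. Finally, TNB absorbance was monitored kinetically.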
The depositor's hits bear a star; [ ] = remark or other dose. Compounds with a hit are over-represented: about 7.7% of the library has one in this group of screens. Unless noted, calls follow the shape of the dose curve; as a rule, active = well fitted curve in the direction sought with a large enough effect; inconclusive = small, poorly fitted or top-dose-only effect, or another doubt; inactive = no such curve, though single readings can be large; an effect the other way counts as inactive or inconclusive. % is scaled to controls: 0 for no effect and ±100 for the full control effect.

How did CN=C1N[C@H](c2ccccc2)N(c2ccccc2)S1 do in these assays?
FMDV inh: 52%; FBPA Giardia inh: 22µM*

Results for COc1cc2c(cc1OC)C(COc1ccccc1OC)N(C(=O)c1ccc(S(=O)(=O)N3CCCC3)cc1)CC2 (stereo unspecified) ?
TbPYK inhibitor: 0%; FMDV inh: -16%; HCMV antiviral: -9; Sm TGR inh: 37%

Results for Cc1ccccc1-c1cncnc1NCc1cccnc1 ?
FMDV inh: -6%; FBPA Giardia inh: 17%

How did CC(C)(C)OC(=O)/C=C/[C@@H]1Cc2ccccc2N1 do in these assays?
HCMV antiviral: 33

How did COc1ccc(NC(=O)c2ccc(-c3nc(CSc4ccccc4)c(C)o3)cc2)cc1OC do in these assays?
TbPYK inhibitor: 1%; FMDV inh: inconclusive; HCMV antiviral: -23; Sm TGR inh: -12%

What do the screens show for `CCOc1ccccc1-n1nnnc1SCC(=O)N1CCCC1=O`?
TbPYK inhibitor: 2%; FMDV inh: 14%; RE007 growth inh: -4%; HCMV antiviral: 34

Results for CCOc1ccc(NC(=O)CCc2nc3cccnc3n2-c2ccccc2)cc1 ?
TbPYK inhibitor: 4%; FMDV inh: -28%; HCMV antiviral: -18; Sm TGR inh: 5%

Results for CN(C)CC/C=C1\c2ccc(F)cc2Sc2cc(F)c(Cl)cc21 ?
TbPYK inhibitor: -2%; FMDV inh: inconclusive; RE007 growth inh: 1%; HCMV antiviral: -108*

Results for COC(=O)CC1c2cc(OC)c(OC)cc2CCN1C(=O)Nc1ccc(C)cc1Cl (stereo unspecified) ?
TbPYK inhibitor: 3%; FMDV inh: -12%; HCMV antiviral: 34; Sm TGR inh: -1%

How did COc1ccccc1/C=C/c1nc2ccccc2c(=O)o1 do in these assays?
TbPYK inhibitor: -11%; FMDV inh: 51%; RE007 growth inh: 6%; HCMV antiviral: 22

Results for O=C(CSc1nc2cc(C(=O)NC3CCCC3)ccc2c(=O)n1CC1CCCO1)c1cccc(Cl)c1 (stereo unspecified) ?
TbPYK inhibitor: -13%; FMDV inh: -9%; HCMV antiviral: -30; Sm TGR inh: -7%

Results for CCc1ccc(-n2c(C)cc(/C=N/NC(=O)c3ccncc3)c2C)cc1 ?
TbPYK inhibitor: 3%; FMDV inh: -16%; RE007 growth inh: -6%; FBPA Giardia inh: -24%; HCMV antiviral: -79*

Results for CCN(CC)c1nc(-c2ccccn2)nc(-c2ccccc2)c1C#N ?
TbPYK inhibitor: 1%; FMDV inh: inconclusive; RE007 growth inh: 26%; FBPA Giardia inh: 15%; HCMV antiviral: -93*; Sm TGR inh: -1%

What do the screens show for `CCc1c(-c2ccccc2)ncn1Cc1cccc(-c2ccccc2)c1`?
FMDV inh: inconclusive; RE007 growth inh: -13%; HCMV antiviral: -68*

Results for O=C(Nc1nc(-c2ccc(F)cc2)cs1)c1ccc(N2C(=O)CCC2=O)cc1 ?
TbPYK inhibitor: -6%; FMDV inh: inconclusive; RE007 growth inh: -13%; FBPA Giardia inh: 4%; HCMV antiviral: -10; Sm TGR inh: -12%

How did O=C(NCc1cccs1)c1nn(-c2ccccc2F)nc1CO do in these assays?
TbPYK inhibitor: -1%; FMDV inh: inconclusive; HCMV antiviral: -66*; Sm TGR inh: -2%

What do the screens show for `COC(=O)C1=C(C)NC(=O)/C1=C\c1ccco1`?
TbPYK inhibitor: -9%; FMDV inh: 14%; RE007 growth inh: inconclusive; FBPA Giardia inh: 2%; HCMV antiviral: -16; Sm TGR inh: 25µM*

Results for COc1ccccc1NC(=O)c1ccc(-n2cccn2)c([N+](=O)[O-])c1 ?
TbPYK inhibitor: 2%; FMDV inh: -23%; RE007 growth inh: 0%; FBPA Giardia inh: -20%; HCMV antiviral: -20; Sm TGR inh: 25µM*

How did Cn1c(C(=O)NCc2cccc(Cl)c2)cc2oc3ccccc3c21 do in these assays?
TbPYK inhibitor: -4%; FMDV inh: -1%; HCMV antiviral: -64*; Sm TGR inh: 24%

What do the screens show for `O=C(CSc1nnc(-c2ccco2)n1-c1ccccc1)NCC1CCCO1` (stereo unspecified)?
TbPYK inhibitor: 1%; FMDV inh: -19%; RE007 growth inh: 10%; FBPA Giardia inh: 10%; HCMV antiviral: -69*; Sm TGR inh: -5%

What do the screens show for `COc1ccc(N2CCN(S(=O)(=O)c3ccc(C4CCCCC4)cc3)CC2)cc1`?
TbPYK inhibitor: -1%; FMDV inh: -10%; HCMV antiviral: 2; Sm TGR inh: -9%

How did Cc1noc2ncnc(Sc3ccc(Br)cc3)c12 do in these assays?
TbPYK inhibitor: 5%; FMDV inh: inconclusive; RE007 growth inh: inconclusive; FBPA Giardia inh: 0%; HCMV antiviral: -106*; Sm TGR inh: inconclusive

Results for CCN(CC)c1ccc(/C=C2\NC(=O)NC2=O)cc1 ?
TbPYK inhibitor: -5%; FMDV inh: 2%; RE007 growth inh: 10%; FBPA Giardia inh: -9%; HCMV antiviral: 6; Sm TGR inh: -7%

How did O=C(Nc1nc2c(F)cccc2s1)c1ccc(S(=O)(=O)N2CCCc3ccccc32)cc1 do in these assays?
TbPYK inhibitor: -4%; FMDV inh: inconclusive; HCMV antiviral: -3; Sm TGR inh: -2%

What do the screens show for `Cc1c(C(=O)Nc2ccc(F)cc2F)nnn1-c1ccccc1Br`?
TbPYK inhibitor: 0%; FMDV inh: 5%; HCMV antiviral: -25; Sm TGR inh: -4%

How did Cc1ccccc1NC1(C#N)C(=O)Nc2ccccc21 (stereo unspecified) do in these assays?
TbPYK inhibitor: -1%; FMDV inh: -27%; RE007 growth inh: 26%; FBPA Giardia inh: -10%; HCMV antiviral: 42; Sm TGR inh: 8%
